Active and inactive are the calls of the source. The calls were made as follows: active = hit-call score of the fitted dose curve at least 0.9, where 1 is the maximum; inactive = score below 0.9.
What was measured:
Conditions in all cases: mRNA level, 48 h; actives raise or lower the signal
[1] = read-out: Cytochrome P450 3A4 (Homo sapiens) (UniProt P08684); assay: LTEA_HepaRG_CYP3A4: Life Technologies and Expression Analysis (LTEA) Assay for CYP3A4 using HepaRG (AID 2283487)
In short: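 HepaRG, 48 h exposure, 8-pt CRC from 100 uM (half-log), 0.5% DMSO, duplicates; serum-free induction medium. Readout: CYP3A4 mRNA, qRT-PCR, ACTB/GAPDH/POLR2A normalization. Bidirectional fit vs DMSO.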

[2] = read-out: DNA damage-inducible transcript 3 (DDIT3), DDIT3 (gene 1649); assay: LTEA_HepaRG_DDIT3: Life Technologies and Expression Analysis (LTEA) Assay for DNA damage-inducible transcript 3 (DDIT3) using HepaRG (AID 2283488)
In short: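 qRT-PCR readout (Fluidigm TaqMan), housekeeping-normalized to ACTB, GAPDH, POLR2A. HepaRG cells, 48 h exposure, 8-point half-log series from 100 uM in 0.5% DMSO, duplicates. Gain or loss of signal fitted against DMSO baseline.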

[3] = read-out: Pro-epidermal growth factor (Homo sapiens) (UniProt P01133); assay: LTEA_HepaRG_EGF: Life Technologies and Expression Analysis (LTEA) Assay for Epidermal growth factor (EGF) using HepaRG (AID 2283489)
In short: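 EGF transcript measured by Fluidigm TaqMan qRT-PCR with three housekeeping genes for normalization, 48 h after dosing HepaRG cultures in duplicate (top 100 uM, half-log steps, 0.5% DMSO vehicle). Gain or loss relative to DMSO fitted.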

[4] = read-out: Early growth response protein 1 (EGR1) transcription factor, EGR1 (gene 1958); assay: LTEA_HepaRG_EGR1: Life Technologies and Expression Analysis (LTEA) Assay for Early growth response protein 1 (EGR1) transcription factor using HepaRG (AID 2283490)
In short: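 EGR1 transcript levels quantified by qRT-PCR (Fluidigm arrays) against three housekeeping genes after 48 h chemical exposure of HepaRG cells. Eight-point half-log series topping at 100 uM, 0.5% DMSO vehicle, analyzed for gain or loss.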

[5] = read-out: Ezrin (EZR), EZR (gene 7430); assay: LTEA_HepaRG_EZR: Life Technologies and Expression Analysis (LTEA) Assay for Ezrin (EZR) using HepaRG (AID 2283491)
In short: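 Read-out is EZR transcript level by qRT-PCR, normalized to three housekeeping genes and fitted bidirectionally against the DMSO control. Human HepaRG cells received test chemicals for 48 h at eight half-log concentrations up to 100 uM in 0.5% DMSO.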

[6] = read-out: Cytochrome P450 3A7 (Homo sapiens) (UniProt P24462); assay: LTEA_HepaRG_CYP3A7: Life Technologies and Expression Analysis (LTEA) Assay for CYP3A7 using HepaRG (AID 2283492)
In short: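 CYP3A7 transcript measured by qRT-PCR (ACTB, GAPDH, POLR2A normalization) after 48 h chemical exposure of HepaRG cells in duplicate. Eight half-log concentrations, maximum 100 uM, 0.5% DMSO vehicle; bidirectional curve fitting against DMSO baseline.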

CYP3A5 (gene 1577) = assay: LTEA_HepaRG_CYP3A5: Life Technologies and Expression Analysis (LTEA) Assay for CYP3A5 using HepaRG (AID 2283493)
In short: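 qRT-PCR read-out: CYP3A5 transcript in HepaRG lysates, housekeeping-normalized (ACTB/GAPDH/POLR2A), fitted bidirectionally against 0.5% DMSO baseline. Exposure 48 h, eight half-log concentrations up to 100 uM, duplicates.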

[7] = read-out: Fatty Acid-Binding Protein 1 (FABP1), FABP1 (gene 2168); assay: LTEA_HepaRG_FABP1: Life Technologies and Expression Analysis (LTEA) Assay for Fatty Acid-Binding Protein 1 (FABP1) using HepaRG (AID 2283494)
In short: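 FABP1 expression by TaqMan qRT-PCR, normalised to three housekeeping genes, in HepaRG cells after 48 h chemical treatment. Eight-point half-log series topping at 100 uM in 0.5% DMSO, duplicates; gain or loss fitted relative to vehicle.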

[8] = read-out: Cytochrome P450 4A22 (Homo sapiens) (UniProt Q5TCH4); assay: LTEA_HepaRG_CYP4A22: Life Technologies and Expression Analysis (LTEA) Assay for Cytochrome P450 4A22 (CYP4A22) using HepaRG (AID 2283495)
In short: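 Gene expression measured by qRT-PCR against three housekeeping genes (ACTB, GAPDH, POLR2A), with gain or loss fitted relative to 0.5% DMSO vehicle. HepaRG cultures received 48 h chemical treatment, top concentration 100 uM, half-log steps, duplicate wells.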

[9] = read-out: Cytochrome P450 7A1 (Homo sapiens) (UniProt P22680); assay: LTEA_HepaRG_CYP7A1: Life Technologies and Expression Analysis (LTEA) Assay for Cytochrome P450 7A1 (CYP7A1) using HepaRG (AID 2283496)
In short: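 Using 0.5% DMSO as vehicle and baseline, chemicals were tested in duplicate over an 8-point range from 100 uM on HepaRG cells for 48 h; qRT-PCR signals were normalised to ACTB, GAPDH and POLR2A.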

[10] = read-out: Glutathione S-Transferase (GSTA2), GSTA2 (gene 2939); assay: LTEA_HepaRG_GSTA2: Life Technologies and Expression Analysis (LTEA) Assay for Glutathione S-Transferase (GSTA2) using HepaRG (AID 2283497)
In short: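 GSTA2 transcript levels came from Fluidigm TaqMan qRT-PCR normalized to three housekeeping genes, fitted in both directions against DMSO. HepaRG cultures received chemicals for 48 h in serum-free induction medium (0.5% DMSO), 8 half-log concentrations up to 100 uM, duplicate.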

[11] = read-out: Glutamate-cysteine ligase catalytic (GCLC), GCLC (gene 2729); assay: LTEA_HepaRG_GCLC: Life Technologies and Expression Analysis (LTEA) Assay for Glutamate-cysteine ligase catalytic (GCLC) using HepaRG (AID 2283498)
In short: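 Expression by TaqMan qRT-PCR, normalized to three housekeeping genes (ACTB, GAPDH, POLR2A), with up- or down-regulation fitted against DMSO. HepaRG cells dosed in duplicate for 48 h with 8 half-log concentrations up to 100 uM, vehicle 0.5% DMSO.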

[12] = read-out: growth arrest and DNA damage 45 (GADD45G), GADD45G (gene 10912); assay: LTEA_HepaRG_GADD45G: Life Technologies and Expression Analysis (LTEA) Assay for growth arrest and DNA damage 45 (GADD45G) using HepaRG (AID 2283499)
In short: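 GADD45G transcript level by qRT-PCR (housekeeping-normalized: ACTB, GAPDH, POLR2A) after 48 h chemical treatment of a single HepaRG lot in serum-free induction medium; eight-point half-log series up to 100 uM in 0.5% DMSO, duplicates, up- or down-regulation scored.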

[13] = read-out: Glutamate-cysteine ligase regulatory (GCLM), GCLM (gene 2730); assay: LTEA_HepaRG_GCLM: Life Technologies and Expression Analysis (LTEA) Assay for Glutamate-cysteine ligase regulatory (GCLM) using HepaRG (AID 2283500)
In short: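 HepaRG, 48 h dosing, 100 uM top, half-log x8, 0.5% DMSO vehicle. Readout: GCLM mRNA by TaqMan qRT-PCR, housekeeping-normalized (ACTB/GAPDH/POLR2A). Curves fit bidirectionally vs DMSO baseline.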

[14] = read-out: Glutathione S-transferase M3 (GSTM3), GSTM3 (gene 2947); assay: LTEA_HepaRG_GSTM3: Life Technologies and Expression Analysis (LTEA) Assay for Glutathione S-transferase M3 (GSTM3) using HepaRG (AID 2283501)
In short: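 GSTM3 transcript levels came from Fluidigm TaqMan qRT-PCR normalized to three housekeeping genes, fitted in both directions against DMSO. HepaRG cultures received chemicals for 48 h in serum-free induction medium (0.5% DMSO), 8 half-log concentrations up to 100 uM, duplicate.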

[15] = read-out: Heat shock 70 kDa protein 1 (HSPA1A), gene 3303; assay: LTEA_HepaRG_HSPA1A: Life Technologies and Expression Analysis (LTEA) Assay for Heat shock 70 kDa protein 1 (HSPA1A) using HepaRG (AID 2283502)
In short: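 HepaRG, 48 h exposure, 8-pt half-log CRC from 100 uM in 0.5% DMSO, duplicates. Readout: TaqMan qRT-PCR of HSPA1A mRNA, housekeeping-normalized (ACTB/GAPDH/POLR2A). Bidirectional fit vs 0.5% DMSO baseline.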

[16] = read-out: Hypoxia-inducible factor 1-alpha (Homo sapiens) (UniProt Q16665); assay: LTEA_HepaRG_HIF1A: Life Technologies and Expression Analysis (LTEA) Assay for Hypoxia-inducible factor 1 (HIF1A) Trancription factor using HepaRG (AID 2283503)
In short: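 Gain- or loss-of-signal HIF1A mRNA changes are fitted against a DMSO baseline. HepaRG cultures receive eight concentrations, highest 100 uM, for 48 h in serum-free induction medium with 0.5% DMSO.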

[17] = read-out: 3-Hydroxy-3-Methylglutaryl-CoA Synthase 2 (HMGCS2), HMGCS2 (gene 3158); assay: LTEA_HepaRG_HMGCS2: Life Technologies and Expression Analysis (LTEA) Assay for 3-Hydroxy-3-Methylglutaryl-CoA Synthase 2 (HMGCS2) using HepaRG (AID 2283504)
In short: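 Readout is HMGCS2 transcript by qRT-PCR, housekeeping-normalised (ACTB/GAPDH/POLR2A) and fitted bidirectionally against 0.5% DMSO. Differentiated HepaRG cells received chemicals 48 h, duplicate wells, eight half-log concentrations topping at 100 uM.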

HGF (gene 3082) = assay: LTEA_HepaRG_HGF: Life Technologies and Expression Analysis (LTEA) Assay for Hepatocyte Growth Facto (HGF) using HepaRG (AID 2283505)
In short: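 HGF transcript was quantified by TaqMan qRT-PCR against three housekeeping genes after 48 h treatment of HepaRG cells. Exposure ran in duplicate over eight half-log steps topping at 100 uM in 0.5% DMSO vehicle.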

CYP4A11 (gene 1579) = assay: LTEA_HepaRG_CYP4A11: Life Technologies and Expression Analysis (LTEA) Assay for CYP4A11 using HepaRG (AID 2283486)
In short: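 Readout is CYP4A11 transcript level by qRT-PCR, normalized to three housekeeping genes and fitted bidirectionally against 0.5% DMSO. Human HepaRG cells were treated 48 h, in duplicate, with an 8-point half-log series topping at 100 uM.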

Measured: AC50

Chain of Hypoxia-inducible factor 1-alpha (Homo sapiens) (Q16665 whole entry, looked up): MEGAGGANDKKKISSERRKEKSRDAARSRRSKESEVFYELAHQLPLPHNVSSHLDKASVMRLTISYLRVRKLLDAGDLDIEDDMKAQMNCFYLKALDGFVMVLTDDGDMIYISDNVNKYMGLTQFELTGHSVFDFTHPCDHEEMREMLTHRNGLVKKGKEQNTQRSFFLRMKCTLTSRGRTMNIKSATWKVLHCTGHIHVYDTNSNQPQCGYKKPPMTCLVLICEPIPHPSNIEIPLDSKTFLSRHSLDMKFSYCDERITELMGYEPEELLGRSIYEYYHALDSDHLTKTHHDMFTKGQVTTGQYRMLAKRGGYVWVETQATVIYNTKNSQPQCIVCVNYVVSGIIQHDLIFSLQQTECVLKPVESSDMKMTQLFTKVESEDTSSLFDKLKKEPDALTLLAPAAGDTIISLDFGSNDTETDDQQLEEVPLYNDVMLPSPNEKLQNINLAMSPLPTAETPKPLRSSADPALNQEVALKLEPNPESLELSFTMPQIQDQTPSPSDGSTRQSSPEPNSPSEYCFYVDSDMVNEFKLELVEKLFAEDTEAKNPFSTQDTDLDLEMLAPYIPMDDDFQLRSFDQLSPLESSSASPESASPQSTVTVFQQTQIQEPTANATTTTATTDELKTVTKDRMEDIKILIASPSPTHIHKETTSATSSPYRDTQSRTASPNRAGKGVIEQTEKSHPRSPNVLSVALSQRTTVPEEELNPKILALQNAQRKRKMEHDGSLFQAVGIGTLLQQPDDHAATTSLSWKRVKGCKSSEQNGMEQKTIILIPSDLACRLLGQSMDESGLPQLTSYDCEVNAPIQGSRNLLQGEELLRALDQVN
Chain of Cytochrome P450 3A7 (Homo sapiens) (P24462 whole entry, looked up): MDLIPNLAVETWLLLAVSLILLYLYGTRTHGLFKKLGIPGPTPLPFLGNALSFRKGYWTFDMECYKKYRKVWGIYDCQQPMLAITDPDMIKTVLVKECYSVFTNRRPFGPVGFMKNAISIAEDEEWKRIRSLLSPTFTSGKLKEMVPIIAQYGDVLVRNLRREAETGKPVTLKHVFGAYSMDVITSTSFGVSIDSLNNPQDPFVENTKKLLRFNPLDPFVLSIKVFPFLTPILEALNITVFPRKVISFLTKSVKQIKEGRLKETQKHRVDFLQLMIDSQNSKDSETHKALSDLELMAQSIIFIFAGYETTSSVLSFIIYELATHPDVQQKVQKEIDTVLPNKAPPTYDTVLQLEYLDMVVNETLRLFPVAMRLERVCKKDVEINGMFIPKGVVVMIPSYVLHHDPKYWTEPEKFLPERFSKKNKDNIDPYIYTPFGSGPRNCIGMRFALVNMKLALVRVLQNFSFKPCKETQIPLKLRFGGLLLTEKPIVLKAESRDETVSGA
Chain of Cytochrome P450 3A4 (Homo sapiens) (P08684 whole entry, looked up): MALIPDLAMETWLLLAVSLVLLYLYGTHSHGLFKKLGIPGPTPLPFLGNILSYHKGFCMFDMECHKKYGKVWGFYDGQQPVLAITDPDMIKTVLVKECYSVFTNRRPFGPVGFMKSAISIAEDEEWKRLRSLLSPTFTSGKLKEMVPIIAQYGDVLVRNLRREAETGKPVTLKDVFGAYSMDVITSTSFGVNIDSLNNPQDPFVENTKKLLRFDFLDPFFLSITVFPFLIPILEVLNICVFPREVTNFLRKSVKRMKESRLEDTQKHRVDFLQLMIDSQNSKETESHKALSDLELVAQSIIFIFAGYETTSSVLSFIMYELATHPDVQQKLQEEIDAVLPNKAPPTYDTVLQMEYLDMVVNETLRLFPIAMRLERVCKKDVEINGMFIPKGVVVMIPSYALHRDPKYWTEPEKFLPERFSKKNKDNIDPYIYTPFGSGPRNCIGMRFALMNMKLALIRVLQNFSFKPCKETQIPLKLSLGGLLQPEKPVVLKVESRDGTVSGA

Clc1ccc(C(Cl)(Cl)Cl)cc1
inactive: [1] | [2] | [3] | [4] | [5] | [6] | CYP3A5 (gene 1577) | [7] | [8] | [9] | [10] | [11] | [12] | [13] | [14] | [15] | [16] | [17] | HGF (gene 3082)

CCCCCCCCCc1ccc(O)cc1
active: [7] 50 µM | [8] 31.9 µM | [17] 50 µM
inactive: [1] | [2] | [3] | [4] | [5] | [6] | CYP3A5 (gene 1577) | [9] | [10] | [11] | [12] | [13] | [14] | [15] | [16] | HGF (gene 3082)

Cc1cc(O)ccc1Cl
inactive: CYP4A11 (gene 1579) | [1] | [2] | [3] | [4] | [5] | CYP3A5 (gene 1577) | [7] | [8] | [9] | [10] | [11] | [12] | [14] | [15] | [16] | [17] | HGF (gene 3082)

CN(C)c1nc(=O)n(C2CCCCC2)c(=O)n1C
active: [1] 50 µM | [6] 28.6 µM
inactive: CYP4A11 (gene 1579) | [2] | [3] | [4] | [5] | CYP3A5 (gene 1577) | [7] | [8] | [9] | [10] | [11] | [12] | [14] | [15] | [16] | [17] | HGF (gene 3082)

CCCCCCCCOC(=O)c1ccccc1C(=O)OCCCCCCCC
inactive: [1] | [2] | [3] | [4] | [5] | [6] | CYP3A5 (gene 1577) | [7] | [8] | [9] | [10] | [11] | [12] | [13] | [14] | [15] | [16] | [17] | HGF (gene 3082)

CC(c1ccc(O)cc1)(c1ccc(O)cc1)c1ccc(O)cc1
inactive: CYP4A11 (gene 1579) | [2] | [3] | [8] | [14] | [15] | [16]
active: [1] 23.6 µM | [4] 81 µM | [5] 38.7 µM | CYP3A5 (gene 1577) 37.1 µM | [7] 75.8 µM | [9] 67 µM | [10] 37.3 µM | [11] 73.4 µM | [12] 75.1 µM | [17] 85.1 µM | HGF (gene 3082) 25.1 µM

Source: PubChem BioAssay (EPA / NIEHS)
